Data as given in PubChem BioAssay AID642 (Vanderbilt High Throughput Screening Facility, 2007).
About 2,000 (91%) of roughly 2,200 compounds were called active.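 How the source made its calls: active means luminescence in either of two replicates above the same-plate mean plus 3 SD of the low-dose dopamine control; inactive means the rest.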 So high a share suggests a set chosen from earlier hits. The list is a sample of the results.

The compounds below were run against D(1A) dopamine receptor (Homo sapiens) (UniProt P21728) (assay: potentiation of dopamine EC30 D1 response – cell-based, HEK293 D1, CRE-luciferase, duplicate, confirmation (AID 642)). Settings: at 10 µM, stronger effect = higher value.
D(1A) dopamine receptor (Homo sapiens), sequence (P21728 whole entry, looked up): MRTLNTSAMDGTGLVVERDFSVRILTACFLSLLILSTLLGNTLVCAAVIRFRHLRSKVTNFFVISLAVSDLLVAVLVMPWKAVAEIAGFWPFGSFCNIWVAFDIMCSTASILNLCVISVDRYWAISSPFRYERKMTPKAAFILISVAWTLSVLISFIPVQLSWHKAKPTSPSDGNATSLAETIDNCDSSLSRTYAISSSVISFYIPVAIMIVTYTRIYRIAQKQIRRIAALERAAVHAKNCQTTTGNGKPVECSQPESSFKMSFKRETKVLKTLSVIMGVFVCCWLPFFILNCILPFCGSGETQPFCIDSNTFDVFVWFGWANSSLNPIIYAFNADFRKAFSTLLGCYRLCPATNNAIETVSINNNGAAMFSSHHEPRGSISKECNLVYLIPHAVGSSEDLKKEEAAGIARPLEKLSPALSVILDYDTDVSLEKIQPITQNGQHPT
For `CCC(=NCc1ccco1)c1c(O)n(Cc2ccccc2)c(=O)[nH]c1=O`, the luminescence was 18900 (active).
